# Laboratory results: PubChem BioAssay (Tox21)
# “And” between values parts separate entries of the source, which are not always exact repeats. Equal entries are not always repeated. Inconclusive results are not listed. Entries that show only a call come without a potency. The source holds several records for some structures; these can differ, active in one and inactive in another. The source made the active and inactive calls. Unless noted, calls follow the shape of the dose curve; as a rule, active = well fitted curve in the direction sought with a large enough effect in the repeat runs; inconclusive = weak or mixed curves; inactive = no such curve, though single readings can be large; an effect the other way counts as inactive or inconclusive.
# Assays:
# [1] = qHTS assay to identify small molecule antagonists of the peroxisome proliferator-activated receptor delta (PPARd) signaling pathway - cell viability counter screen (AID 743213); details: PPARd-bla HEK293H viability, CellTiter-Glo luminescence, 17 h; series mostly up to 62 µM; also: nearly all actives have a fitted effect of over 50% in size
# In short: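 In this counter screen, HEK293H cells carrying a UAS-beta-lactamase reporter are co-treated with test compounds and 300 nM L165041 (final) for 17 h at 37 C; cell viability is quantified by CellTiter-Glo luminescence.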
# [2] = qHTS assay to identify small molecule agonists of the farnesoid-X-receptor (FXR) signaling pathway - cell viability counter screen (AID 743218); details: FXR-bla HEK293T viability, CellTiter-Glo luminescence, 16 h; series mostly up to 62.6 µM; also: nearly all actives have a fitted effect of over 45% in size; also: potency is read from the fitted curve at half-maximal effect
# In short: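 Cells were seeded, left 5 h at 37 C and 5% CO2, then dosed with compound in DMSO for 16 h. After the beta-lactamase FRET read, CellTiter-Glo was added and luminescence measured 30 min later.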
# [3] = qHTS assay to identify small molecule antagonists of the farnesoid-X-receptor (FXR) signaling pathway - cell viability counter screen (AID 743221; active = well fitted cell-killing curve with a large enough effect in the repeat runs, not every such curve was filed as active; also: nearly all actives have a fitted effect of over 50% in size); details: FXR-bla HEK293T viability, CellTiter-Glo luminescence, 16 h; series mostly up to 62.6 µM
# In short: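 Here viability was scored by luminescence after CellTiter-Glo addition to wells already read for beta-lactamase. Prior treatment: compound plus CDCA (50 uM final), 16 h, 37 C, HEK 293T FXR-bla cells.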
# [4] = qHTS assay to identify small molecule agonists of the vitamin D receptor (VDR) signaling pathway - cell viability counter screen (AID 743224); details: VDR-bla HEK293T viability, CellTiter-Glo luminescence, 16 h; series mostly up to 62.6 µM; also: nearly all actives have a fitted effect of over 50% in size
# In short: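 Cells: VDR-bla, 2,000/well, settled 4 h. Treatment: compounds in DMSO, 16 h, 37C/5% CO2. Readout: CellTiter-Glo luminescence after 30 min RT.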
# [5] = qHTS assay to identify small molecule antagonists of the vitamin D receptor (VDR) signaling pathway - cell viability counter screen (AID 743225); details: VDR-bla HEK293T viability, CellTiter-Glo luminescence, 16 h; series mostly up to 61 µM; also: nearly all actives have a fitted effect of over 50% in size
# In short: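 Compounds were pinned onto VDR-bla HEK 293T cells together with 1-alpha,25-dihydroxyvitamin D3 at 3 nM final. After 16 h at 37C and 5% CO2 plus the reporter readout, cell viability was measured by CellTiter-Glo luminescence (30 min, room temperature).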
# [6] = qHTS assay to identify small molecule agonists of the NFkB signaling pathway - cell viability counter screen (AID 1159515; calls by dose curve; also: nearly all actives have a fitted effect of over 55% in size; also: potency is read from the fitted curve at half-maximal effect); details: NFkB-bla ME-180 viability, CellTiter-Glo luminescence, 5 h; series mostly up to 61 µM
# In short: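 Cells are seeded (2,000 NFkB-bla ME-180 per well), rested overnight, and dosed with DMSO-dissolved compounds for 5 hr at 37 C. Viability is then read by CellTiter-Glo luminescence after 30 min at room temperature.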
# [7] = qHTS assay to identify small molecule agonists of the endoplasmic reticulum stress response signaling pathway (AID 1159516; active = well fitted activation curve with a large enough effect in the signal ratio in the repeat runs, not every such curve was filed as active; the % refers to the signal ratio); details: ESRE-bla HeLa, ER stress beta-lactamase reporter, 5 h; series mostly up to 61 µM
# In short: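 Cells are seeded at 1,500 per well and incubated overnight. Compounds in DMSO are added for 5 hr at 37 C, then beta-lactamase FRET substrate for 2 hr at room temperature, and fluorescence at 460 and 530 nm is measured.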
# [8] = qHTS assay to identify small molecule agonists of the endoplasmic reticulum stress response signaling pathway - cell viability counter screen (AID 1159517; calls by dose curve); details: ESRE-bla HeLa viability, CellTiter-Glo luminescence, 5 h; series mostly up to 61 µM
# In short: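 Cpd-treated ESRE-bla HeLa (5 hr, 37 C) → LiveBLAzer 2 hr RT → CellTiter-Glo 30 min RT → luminescence.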
# [9] = qHTS assay to identify small molecule antagonists of the retinoid-related orphan receptor gamma (ROR-gamma) signaling pathway - cell viability counter screen (AID 1159520); details: Tet-on RORgamma CHO cells viability, ATP luminescence, 16 h; series mostly up to 92.4 µM; also: nearly all actives have a fitted effect of over 50% in size; also: potency is read from the fitted curve at half-maximal effect
# In short: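 Tet-on ROR gamma CHO cells (1,000/well) were plated 4 hr, given compounds in DMSO for 2 hr at 37 C, then induced with 1 uM final doxycycline for 16 hr. Viability was read as ATP by CellTiter-Glo luminescence after 30 min.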
# [10] = biological target: Nuclear receptor ROR-gamma (Homo sapiens) (UniProt P51449); experiment: qHTS assay to identify small molecule antagonists of the retinoid-related orphan receptor gamma (ROR-gamma) signaling pathway (AID 1159521); details: Tet-on RORgamma CHO cells, RORE-luciferase, 16 h; series mostly up to 92.4 µM
# In short: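 Test compounds were applied to Tet-on RORγ CHO cells 2 h ahead of doxycycline hyclate (1 uM final). Luciferase reporter activity was quantified by luminescence after 16 h at 37 C and 5% CO2.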
# [11] = qHTS assay to identify small molecule agonists of the AP-1 signaling pathway - cell viability counter screen (AID 1159525; calls by dose curve; also: nearly all actives have a fitted effect of over 55% in size; also: potency is read from the fitted curve at half-maximal effect); details: ME-180 AP-1-bla cells viability, ATP luminescence, 5 h; series mostly up to 76.8 µM
# In short: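 Each titration point was normalised to DMSO and tetra n-octyl ammonium bromide controls. The read was Cell Titer Glo luminescence after 30 min at RT, following 5 h compound exposure of ME-180 AP-1-bla cells at 37 °C.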
# [12] = qHTS assay to identify small molecule agonists of the AP-1 signaling pathway (AID 1159526; calls by dose curve); details: ME-180 (cervical carcinoma) AP-1-bla reporter, beta-lactamase FRET ratio, 5 h; series mostly up to 76.8 µM
# [13] = qHTS assay to identify small molecule agonists of the RXR signaling pathway - cell viability counter screen (AID 1159529); details: RXR-alpha-bla HEK293T viability, CellTiter-Glo, 16 h; series mostly up to 76.8 µM; also: nearly all actives have a fitted effect of over 50% in size
# In short: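 Compounds dissolved in DMSO were pinned onto HEK 293T cells carrying a beta-lactamase reporter under RXR-alpha control and incubated 16 hr. Cytotoxicity was then quantified by CellTiter-Glo luminescence.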
# [14] = qHTS assay to identify small molecule antagonists of the retinoid acid receptor (RAR) signaling pathway - cell viability counter screen (AID 1159551); details: C3RL4 cells viability, ATP luminescence (CellTiter-Glo), 6 h; series mostly up to 92.4 µM; also: nearly all actives have a fitted effect of over 35% in size; also: potency is read from the fitted curve at half-maximal effect
# In short: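 Cells (C3RL4) are plated, incubated overnight, dosed with compound in DMSO, then given retinol at 1 uM final. After 6 h at 37 C, CellTiter-Glo is added and luminescence read following 30 min at room temperature.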
# [15] = qHTS assay to identify small molecule antagonists of the retinoic acid receptor (RAR) signaling pathway (AID 1159552; also: nearly all actives have a fitted effect of over 50% in size; also: potency is read from the fitted curve at half-maximal effect); details: C3RL4 RARE luciferase reporter, retinol-stimulated, 6 h; series mostly up to 92.4 µM
# In short: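 Test chemicals and DMSO controls were pin-transferred onto C3RL4 cells a day after seeding; retinol (1 uM final) followed at once. Luminescent reporter output was quantified after 6 hr of co-incubation and 30 min with detection reagent.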
# [16] = biological target: Vitamin D3 receptor (Homo sapiens) (UniProt P11473); experiment: qHTS assay to identify small molecule agonists of the vitamin D receptor (VDR) signaling pathway (AID 743222; calls by dose curve); details: HEK293T VDR-UAS-bla, beta-lactamase FRET ratio, 16 h; series mostly up to 63.5 µM
# Chain of Vitamin D3 receptor (Homo sapiens) (P11473 whole entry, looked up): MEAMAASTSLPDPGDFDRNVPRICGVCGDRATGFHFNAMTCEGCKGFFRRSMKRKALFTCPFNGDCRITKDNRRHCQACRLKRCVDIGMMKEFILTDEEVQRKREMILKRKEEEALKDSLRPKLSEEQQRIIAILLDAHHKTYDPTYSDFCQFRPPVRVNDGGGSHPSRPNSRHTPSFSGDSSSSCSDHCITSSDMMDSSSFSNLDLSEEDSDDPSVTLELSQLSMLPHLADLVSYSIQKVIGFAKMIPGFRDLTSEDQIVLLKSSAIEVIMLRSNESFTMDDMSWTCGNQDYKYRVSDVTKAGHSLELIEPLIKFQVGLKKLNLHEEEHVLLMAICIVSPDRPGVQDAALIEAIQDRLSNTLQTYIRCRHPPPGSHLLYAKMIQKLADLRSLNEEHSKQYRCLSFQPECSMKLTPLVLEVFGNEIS
# In short: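 Cells carrying a VDR-driven beta-lactamase reporter are seeded at 2,000 per well and rested 4 h. Compounds in DMSO are added for 16 h at 37C, and FRET substrate fluorescence is measured after 2 h at room temperature.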
# [17] = biological target: Vitamin D3 receptor (Homo sapiens) (UniProt P11473); experiment: qHTS assay to identify small molecule antagonists of the vitamin D receptor (VDR) signaling pathway (AID 743223; active = well fitted inhibition curve with a large enough effect in the signal ratio in the repeat runs, not every such curve was filed as active; the % refers to the signal ratio; also: potency is read from the fitted curve at half-maximal effect); details: VDR-UAS-bla HEK293T, beta-lactamase FRET ratio, 16 h; series mostly up to 61 µM
# In short: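 Inhibition of agonist-driven VDR signalling is scored in VDR-bla cells: 3 nM final 1alpha,25-dihydroxyvitamin D3 plus compound, 16 h at 37C, then beta-lactamase detection by FRET substrate fluorescence after 2 h.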
# [18] = biological target: Retinoic acid receptor RXR-alpha (Homo sapiens) (UniProt P19793); experiment: qHTS assay to identify small molecule agonists of the RXR signaling pathway (AID 1159527; calls by dose curve; also: nearly all actives have a fitted effect of over 35% in size); details: HEK293T RXRa-UAS-bla, beta-lactamase ratio, 16 h; series mostly up to 76.8 µM
# Chain of Retinoic acid receptor RXR-alpha (Homo sapiens) (P19793 whole entry, looked up): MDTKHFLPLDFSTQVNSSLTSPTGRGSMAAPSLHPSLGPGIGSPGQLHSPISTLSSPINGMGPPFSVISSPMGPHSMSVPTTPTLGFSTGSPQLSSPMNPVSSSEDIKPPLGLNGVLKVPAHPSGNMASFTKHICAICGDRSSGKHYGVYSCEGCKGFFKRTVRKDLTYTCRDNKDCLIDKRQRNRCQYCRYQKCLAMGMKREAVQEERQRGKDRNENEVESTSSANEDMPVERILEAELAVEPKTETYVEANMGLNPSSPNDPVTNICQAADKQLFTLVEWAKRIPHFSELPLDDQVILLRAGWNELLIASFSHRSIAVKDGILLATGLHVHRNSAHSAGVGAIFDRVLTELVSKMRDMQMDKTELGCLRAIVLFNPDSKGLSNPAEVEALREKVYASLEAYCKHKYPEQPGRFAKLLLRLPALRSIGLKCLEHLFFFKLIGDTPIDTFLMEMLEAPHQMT
# In short: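 Using 9-cis retinoic acid as the reference agonist, chemicals were tested in HEK 293T cells […] for 16 hr; substrate loading lasted 2 hr at room temperature.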
SMILES,Potency [1],Potency [2],Potency [3],Potency [4],Potency [5],Potency [6],outcome [7],Potency [8],Potency [9],Potency [10],Potency [11],Potency [12],Potency [13],Potency [14],Potency [15],outcome [16],Potency [17],Potency [18]
CCOP(=S)(OCC)Oc1ccc2c(C)c(Cl)c(=O)oc2c1,inactive,inactive,inactive,inactive,inactive,inactive,inactive,inactive,inactive,inactive,inactive,inactive,inactive,inactive,inactive,,,
CCCCCCCCCCCCCCCCn1cc[n+](C)c1,,inactive and 44 µM (active) and 21.9 µM (active),,,,44.6 µM (active) and inactive and 24.6 µM (active),inactive,,inactive and 61.7 µM (active) and 30.7 µM (active),,inactive and 21.9 µM (active),inactive,,inactive and 61.7 µM (active) and 43.4 µM (active),inactive and 27.6 µM (active) and 13.7 µM (active),inactive,15.5 µM (active),inactive
O=C(O)c1ccccc1O,inactive,inactive,inactive,inactive,inactive,inactive,inactive,inactive,inactive,,inactive,inactive,inactive,inactive,,,,inactive
